{"source": "PubChem BioAssay (Tox21)", "note": "Results filed as inconclusive are left out. Active and inactive are the calls of the source. Calls follow the shape of the dose curve; as a rule, active = well fitted cell-killing curve with a large enough effect in the repeat runs; inconclusive = weak or mixed curves, or effect the other way; inactive = flat fitted curve, though single readings scatter. Non-standard residues stand in square brackets, D forms with d. Residues, ends and D or L forms follow the SMILES beside them. *: point of attachment. Sta = CC(C)C[C@H](N)[C@@H](O)CC(=O)O; Isovaleryl = CC(C)CC(=O)*"}
{"assay": "qHTS RealTime-Glo MT Cell Viability Assay in HEK293 cells - 0 hour (AID 1224880); also: top concentration of the series differs between compounds; % is scaled to controls: 0 for no effect and ±100 for the full control effect; nearly all actives have a fitted effect of over 45% in size", "conditions": "RealTime-Glo luminescence; series mostly up to 76.8 µM; activity change, negative = cytotoxicity: at the top concentration", "excerpt": "U.S. Tox21 Program National Center for Advancing Translational Sciences [NCATS] NIH Chemical Genomics Center [NCGC] U.S. Environmental Protection Agency [EPA] National Institutes of Environmental Health Sciences [NIEHS] National Toxicology Program [NTP] U.S. Food and Drug Administration [FDA] Tox21 Assay Overview: Measure of cell viability is critical in the cell-base assay. Analysis of cell viability is necessary for the characterization of cell responses to cytotoxic drugs and environmental stress. A RealTime-Glo MT Cell Viability Assay to monitor cell viability in real time of continues cell culture during 40 hours of compound treatment was used to screen Tox21 10K library compounds in Hek293 cells. The RealTime-Glo MT Cell Viability Assay is a nonlytic, homogeneous, bioluminescent method to measure cell viability in real time using a simple, plate-based method. The assay involves adding NanoLuc luciferase and a cell-permeant prosubstrate to cells in culture. Viable cells reduce the proprietary prosubstrate to generate a substrate for NanoLuc luciferase. This substrate diffuses from cells into the surrounding culture medium, where it is rapidly used by the NanoLuc Enzyme to produce a luminescent signal. The signal correlates with the number of viable cells, making the assay well suited for cytotoxicity studies.\nTox21 Assay Protocol Summary: The mixture of Hek293 cell suspension and reagents were dispensed at 600cells/6 ul/well in 1536-well tissue culture treated black solid bottom plates using a Multidrop dispenser. After the assay plates were incubated at a 37 C/5% CO2 incubator for 5 hours, 23 nL of compounds dissolved in DMSO, positive and negative controls was transferred to the assay plate by a pintool work station. The plates were incubated at 37 C for 40 hours. The luminescence intensity were measured at 0h, 8h, 16h, 24h, 32h and 40h time points using ViewLux plate reader during compound treatment."}
{"molecule": "C=C(C)C(=O)OCCCC", "activity change, negative = cytotoxicity": "11.3% (inactive)"}
{"molecule": "CCc1ccc(CC)cc1", "activity change, negative = cytotoxicity": "18.4% (inactive)"}
{"molecule": "CN(C)CCCN(C)C", "activity change, negative = cytotoxicity": "-1.25% [at 6.97 µM] (inactive)"}
{"molecule": "N#Cc1cc(NC(=O)C(=O)O)c(Cl)c(NC(=O)C(=O)O)c1", "activity change, negative = cytotoxicity": "-3.61% [at 35.3 µM] (inactive)"}
{"molecule": "Cc1ccccc1OCC(=O)O", "activity change, negative = cytotoxicity": "1.83% (inactive)"}
{"molecule": "CCCC[O][Al]([O]CCCC)[O]CCCC", "activity change, negative = cytotoxicity": "5.47% (inactive)"}
{"molecule": "COc1cc(S(N)(=O)=O)cc(C(=O)O)c1OC", "activity change, negative = cytotoxicity": "2.37% [at 35.3 µM] (inactive)"}
{"molecule": "CC1=C(O)C(=O)CO1", "activity change, negative = cytotoxicity": "-0.313% (inactive)"}
{"molecule": "Cc1ccc(Br)cc1", "activity change, negative = cytotoxicity": "-0.301% (inactive)"}
{"molecule": "CCN(CC)CC(=O)Oc1ccc(NC(C)=O)cc1", "activity change, negative = cytotoxicity": "18.6% [at 35.3 µM] (inactive)"}
{"molecule": "CC(=O)OC/C=C(/C)CCC=C(C)C", "activity change, negative = cytotoxicity": "13.8% (inactive)"}
{"molecule": "Nc1nc(Cl)cc(Cl)n1", "activity change, negative = cytotoxicity": "11.4% (inactive)"}
{"molecule": "C/C(=N\\O)c1ccc(OCC(=O)N2CCCCC2)cc1", "activity change, negative = cytotoxicity": "-3.94% [at 35.3 µM] (inactive)"}
{"molecule": "CCCCCCCCC1CO1", "note": "(stereo not given)", "activity change, negative = cytotoxicity": "-7.16% (inactive)"}
{"molecule": "NC[C@H]1O[C@H](O[C@H]2[C@H](O)[C@@H](O[C@H]3O[C@H](CO)[C@@H](O)[C@H](N)[C@H]3O)[C@H](N)C[C@@H]2N)[C@H](N)[C@@H](O)[C@@H]1O", "activity change, negative = cytotoxicity": "-0.44% [at 15.8 µM] (inactive)"}
{"molecule": "O=C(O)/C=C(\\CC(=O)O)C(=O)O", "activity change, negative = cytotoxicity": "10.1% [at 35.3 µM] (inactive)"}
{"molecule": "COC(=O)c1ccccc1Cl", "activity change, negative = cytotoxicity": "-3.42% (inactive)"}
{"molecule": "CC(C)C[P+](C)(CC(C)C)CC(C)C", "activity change, negative = cytotoxicity": "8.96% (inactive)"}
{"molecule": "COC(=O)c1ccc(C(=O)O)cc1", "activity change, negative = cytotoxicity": "-7.1% (inactive)"}
{"molecule": "C=C(C)C(=O)OCCOC1CC2CC1C1C=CCC21", "note": "(stereo not given)", "activity change, negative = cytotoxicity": "2.64% (inactive)"}
{"molecule": "O=C(O)Cc1c(Cl)ccc(Cl)c1Cl", "activity change, negative = cytotoxicity": "-13% (inactive)"}
{"molecule": "CC(C)(C)OC(=O)c1ccccc1C(=O)O", "activity change, negative = cytotoxicity": "2.12% (inactive)"}
{"molecule": "NCC1CCC(C(=O)Oc2ccc(CCC(=O)O)cc2)CC1", "note": "(stereo not given)", "activity change, negative = cytotoxicity": "11.4% [at 35.3 µM] (inactive)"}
{"molecule": "O=C[C@@H](O)[C@H](O)[C@H](O)CO", "activity change, negative = cytotoxicity": "-1.54% (inactive)"}
{"molecule": "CCN(CC)CC", "activity change, negative = cytotoxicity": "9.76% (inactive)"}
{"molecule": "CC(C)c1cc(C(C)C)cc(C(C)C)c1", "activity change, negative = cytotoxicity": "-2.11% (inactive)"}
{"molecule": "COCCCOc1cc(C[C@@H](C[C@H](N)[C@@H](O)C[C@H](C(=O)NCC(C)(C)C(N)=O)C(C)C)C(C)C)ccc1OC", "activity change, negative = cytotoxicity": "-6.83% [at 35.3 µM] (inactive)"}
{"molecule": "CSC(=O)c1cccc2nnsc12", "activity change, negative = cytotoxicity": "0.197% (inactive)"}
{"molecule": "CCCCCCCOC(C)=O", "activity change, negative = cytotoxicity": "2.45% (inactive)"}
{"molecule": "COC(=O)c1cc(Cl)c(NC(C)=O)cc1OC", "activity change, negative = cytotoxicity": "13.1% [at 35.3 µM] (inactive)"}
{"molecule": "N=C(N)N1CCc2ccccc2C1", "activity change, negative = cytotoxicity": "-0.804% [at 6.97 µM] (inactive)"}
{"molecule": "CCCC(=O)C(CC)Sc1ccoc1C", "note": "(stereo not given)", "activity change, negative = cytotoxicity": "3.5% (inactive)"}
{"molecule": "Cc1ccc(O)c([N+](=O)[O-])c1", "activity change, negative = cytotoxicity": "-16.5% (inactive)"}
{"molecule": "CC(C)CC(=O)N[C@H](C(=O)N[C@H](C(=O)N[C@@H](CC(C)C)[C@@H](O)CC(=O)N[C@@H](C)C(=O)N[C@@H](CC(C)C)[C@@H](O)CC(=O)O)C(C)C)C(C)C", "note": "(Isovaleryl-VV[Sta]A[Sta]-OH)", "activity change, negative = cytotoxicity": "4.77% [at 35.3 µM] (inactive)"}
{"molecule": "O=C(CCBr)N1CCN(C(=O)CCBr)CC1", "activity change, negative = cytotoxicity": "-7.87% [at 35.3 µM] (inactive)"}
{"molecule": "CCCCC(CC)COC(=O)CC#N", "note": "(stereo not given)", "activity change, negative = cytotoxicity": "8.47% (inactive)"}
{"molecule": "CC(CN1CC(=O)NC(=O)C1)N1CC(=O)NC(=O)C1", "note": "(stereo not given)", "activity change, negative = cytotoxicity": "-10.8% (inactive)"}
{"molecule": "CCO/C=C1\\N=C(c2ccccc2)OC1=O", "activity change, negative = cytotoxicity": "6.09% (inactive)"}
{"molecule": "O=S(=O)(O)CC(O)CCl", "note": "(stereo not given)", "activity change, negative = cytotoxicity": "0.894% (inactive)"}
{"molecule": "CC(C)(C)NCC(O)COc1cccc2c1CCC(=O)N2", "note": "(stereo not given)", "activity change, negative = cytotoxicity": "-2.77% [at 35.3 µM] (inactive)"}
